In all, about 39,000 compounds went through this assay and about 3,300 (8.5%) were called active. The entries come from a sample that favours actives as a whole.
tested on: HepG2; assay: cytotoxicity call (relative viability < 0.9); settings: 10 µM

| Compound | cytotoxicity call |
| --- | --- |
| O=C(OC1Cc2c(O)cc(O)cc2OC1c1cc(O)c(O)c(O)c1-c1c(C2Oc3cc(O)cc(O)c3CC2OC(=O)c2cc(O)c(O)c(O)c2)cc(O)c(O)c1O)c1cc(O)c(O)c(O)c1 (configuration not stated) | inactive |
| COc1ccc(NC(=O)N2C[C@@H](O)COC[C@@H]3O[C@H](CC(=O)NCc4ccccc4OC)CC[C@H]32)cc1 | inactive |
| C[C@@H]1CN([C@H](C)CO)C(=O)Cc2cc(NC(=O)Nc3cccc4ccccc34)ccc2O[C@@H]1CN(C)Cc1ccc(C(=O)Nc2ccccc2N)cc1 | inactive |
| C[C@H](CO)N1C[C@H](C)[C@H](CN(C)CC2CCCCC2)OCCCC[C@H](C)Oc2ccc(NS(=O)(=O)c3ccc(Cl)cc3)cc2C1=O | active |
| C[C@@H]1CN([C@@H](C)CO)C(=O)c2cc(NC(=O)NC3CCCCC3)ccc2O[C@@H](C)CCCCO[C@@H]1CN(C)C(=O)Nc1ccccc1 | inactive |
| C[C@@H]1CN([C@@H](C)CO)C(=O)c2cc(-c3ccncc3)cnc2O[C@@H]1CN(C)S(=O)(=O)c1ccc(F)cc1 | inactive |
| COc1cccc(-c2ccc3c(c2)O[C@H](CN(C)Cc2cncnc2)[C@H](C)CN([C@@H](C)CO)S3(=O)=O)c1 | inactive |
| Cc1ccc(S(=O)(=O)N(C)C[C@H]2Oc3ccc(NC(=O)CCCN(C)C)cc3C(=O)N([C@@H](C)CO)C[C@@H]2C)cc1 | inactive |
| Cc1ccc(S(=O)(=O)N(C)C[C@H]2Oc3ccc(NS(=O)(=O)c4c(C)noc4C)cc3C(=O)N([C@@H](C)CO)C[C@H]2C)cc1 | inactive |
| COc1ccc(NC(=O)Nc2ccc3c(c2)C(=O)N([C@@H](C)CO)C[C@@H](C)[C@@H](CN(C)S(=O)(=O)c2ccccc2)OCCCC[C@@H](C)O3)cc1 | inactive |
| O=C1O[C@H](c2ccccc2)[C@H](c2ccccc2)N2[C@H]1[C@@H](C(=O)N1CCCCCCC1)[C@]1(C(=O)Nc3ccc(C#CCCO)cc31)[C@H]2c1ccc(O)cc1 | inactive |
| O=C(CCCCCC(=O)Nc1ccccc1O)N/N=C/[C@H](O)[C@@H](O)[C@H](O)[C@H](O)CO[C@H]1O[C@H](CO)[C@H](O)[C@H](O)[C@H]1O | inactive |
| C[C@H](CO)N1C[C@H](C)[C@H](CN(C)Cc2ccc(C(F)(F)F)cc2)OCCCC[C@H](C)Oc2ccc(NC(=O)c3ccccc3)cc2C1=O | inactive |
| C[C@@H]1CN([C@@H](C)CO)C(=O)c2cc(NC(=O)Nc3ccc(F)cc3)ccc2O[C@@H](C)CCCCO[C@@H]1CN(C)CC1CCCCC1 | active |
| C[C@@H]1CCCCO[C@H](CN(C)C(=O)Nc2cccc3ccccc23)[C@@H](C)CN([C@H](C)CO)C(=O)c2cc(NS(=O)(=O)c3cccs3)ccc2O1 | inactive |
| COc1ccc(S(=O)(=O)N(C)C[C@H]2Oc3c(NC(=O)C4CC4)cccc3C(=O)N([C@@H](C)CO)C[C@H]2C)cc1 | inactive |
| COc1ccc(S(=O)(=O)Nc2ccc3c(c2)CC(=O)N([C@H](C)CO)C[C@H](C)[C@@H](CN(C)C)O3)cc1 | inactive |
| Cc1noc(C)c1S(=O)(=O)Nc1ccc2c(c1)C(=O)N([C@H](C)CO)C[C@H](C)[C@@H](CN(C)Cc1ccc(Cl)c(Cl)c1)OCCCC[C@H](C)O2 | inactive |
| N[C@@H](C(=O)O)[C@@H](O)[C@H](O)[C@H](O)CO | inactive |
| C[C@@H]1CN([C@@H](C)CO)C(=O)c2cc(NS(=O)(=O)c3ccc(F)cc3)ccc2O[C@@H](C)CCCCO[C@H]1CN(C)C(=O)Nc1cccc2ccccc12 | inactive |

| Compound | cytotoxicity call |
| --- | --- |
| C[C@@H]1CN([C@@H](C)CO)S(=O)(=O)c2ccc(Br)cc2O[C@@H]1CN(C)C(=O)c1ccncc1 | inactive |
| C[C@@H]1CN([C@H](C)CO)C(=O)c2cc(NC(=O)NC3CCCCC3)ccc2O[C@@H]1CN(C)Cc1ccc(-c2ccccc2)cc1 | active |
| Cc1ccc(S(=O)(=O)N(C)C[C@H]2Oc3ccc(NC(=O)CCN4CCOCC4)cc3C(=O)N([C@@H](C)CO)C[C@@H]2C)cc1 | active |
| O=C(C[C@H]1CC[C@@H]2[C@H](COC[C@H](O)CN2C(=O)Nc2ccc(F)cc2)O1)NCCCN1CCOCC1 | inactive |
| COCC#Cc1cnc2c(c1)C(=O)N([C@@H](C)CO)C[C@H](C)[C@@H](CN(C)C(=O)Nc1ccccc1OC)O2 | inactive |
| Cc1ccc(-c2ncns2)cc1 | inactive |
| C[C@@H]1CN([C@H](C)CO)C(=O)Cc2cc(NC(=O)C3CCCCC3)ccc2O[C@H]1CN(C)S(=O)(=O)c1cn(C)cn1 | inactive |
| C[C@@H]1CN([C@H](C)CO)C(=O)c2cc(NC(=O)Nc3cccc4ccccc34)ccc2O[C@@H]1CN(C)Cc1ccc(Cl)c(Cl)c1 | inactive |
| CNC(=O)C(=O)Nc1ccc(C)c(F)c1 | inactive |
| COc1ccc(S(=O)(=O)N(C)C[C@@H]2OCCCC[C@@H](C)Oc3ccc(NC(=O)Nc4ccccc4)cc3C(=O)N([C@@H](C)CO)C[C@@H]2C)cc1 | inactive |
| CN(C)Cc1cn(CC[C@@H]2CC[C@@H](NC(=O)Cc3cccnc3)[C@H](CO)O2)nn1 | inactive |
| CCCNC(=O)C[C@@H]1CC[C@H]2[C@H](COc3ccc(NC(=O)c4ccc5c(c4)OCO5)cc3C(=O)N2C)O1 | inactive |
| C[C@@H]1CN([C@H](C)CO)C(=O)CCCn2cc(nn2)CO[C@H]1CN(C)S(=O)(=O)c1ccc(Cl)cc1 | inactive |
| C[C@H]1CN([C@@H](C)CO)C(=O)c2cc(NS(=O)(=O)c3ccc(F)cc3)ccc2O[C@@H]1CN(C)C(=O)Nc1ccc(C(F)(F)F)cc1 | inactive |
| Cc1noc(C)c1S(=O)(=O)Nc1ccc2c(c1)C(=O)N([C@H](C)CO)C[C@H](C)[C@H](CN(C)C(=O)Nc1ccc(F)cc1)OCCCC[C@H](C)O2 | inactive |
| Cc1ccc(S(=O)(=O)N(C)C[C@@H]2OCCCC[C@@H](C)Oc3ccc(NC(=O)Nc4c(C)noc4C)cc3C(=O)N([C@@H](C)CO)C[C@H]2C)cc1 | inactive |
| C[C@@H]1CCCCO[C@@H](CN(C)CC2CC2)[C@H](C)CN([C@@H](C)CO)C(=O)c2cc(NC(=O)Nc3cccc4ccccc34)ccc2O1 | inactive |
| C[C@H]1CN([C@@H](C)CO)C(=O)c2cccc(NS(=O)(=O)c3ccc(Cl)cc3)c2O[C@@H]1CN(C)Cc1ccc(Oc2ccccc2)cc1 | active |
| C[C@@H]1CCCCO[C@@H](CN(C)C(=O)NC2CCCCC2)[C@@H](C)CN([C@@H](C)CO)C(=O)c2cc(NC(=O)Nc3ccc(C(F)(F)F)cc3)ccc2O1 | inactive |

— the antibiotic and cytotoxicity screens of Wong et al. (2023)
